The values below come from PubChem BioAssay AID504437 (Emory University Molecular Libraries Screening Center, 2011).

Among all 2,100 compounds or so, about 940 (45%) were called active.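 Rule for the calls: active = mean of three repeat readings of reporter signal inhibition above a set limit (cut at about 70% in these data); inactive = the rest.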 So high a share suggests a set chosen from earlier hits. A selection follows.

The assay in a line: retest of CHOP induction inhibitors, confirmation, cell-based (AID 504437).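 Note: 0% = tunicamycin plus vehicle and 100% = wells lacking tunicamycin.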 The note with it: CHO-CHOP promoter luciferase reporter, tunicamycin-induced, luminescence; at 10 µM; stronger effect = higher value. Background: A reporter such as luciferase makes a cellular process visible.
With `O=C(CCl)N(Cc1cccc([N+](=O)[O-])c1)c1cccc(Cl)c1`, the inhibition (commonly the relative decrease from the control value, in per cent) is 118% (active).

Regarding `O=C(Nc1cc(N2CCOCC2)ncn1)NC1(C(F)(F)F)Oc2ccc(Cl)cc2O1` (stereo not drawn), the inhibition was 93.7% (active).

Consider `COc1cc(SC#N)ccc1N=Cc1c(C)[nH]n(-c2ccc(C)cc2)c1=O`, for which the inhibition was 34% (inactive).

With `CCSc1nc(C)nc2c1oc1ccccc12`, the inhibition was 19.6% (inactive).

In the case of `CCCCCCC(=O)N(O)C1CC(=O)N(c2ccccc2)C1=O` (stereo not drawn), the inhibition is 16.2% (inactive).

As for `Clc1ccc(Nc2nc(-c3cccs3)cs2)nc1`, the inhibition was 124% (active).

Consider `COc1ccc(NC(=O)/C(C#N)=C\c2cc(OC)c(OCc3ccc(C(=O)O)cc3)cc2Br)cc1`, for which the inhibition was 17.8% (inactive).

Consider `COc1cc(C(=O)OC(C)C(=O)NCC2CCCCC2)cc(NC(=O)c2ccco2)c1OC` (stereo not drawn), for which the inhibition is 93% (active).

In the case of `CCCCCn1c(SCCC(C)C)nc2c1c(=O)[nH]c(=O)n2C`, the inhibition was 97.6% (active).

As for `O=[N+]([O-])c1cc(S(=O)(=O)CCCN2CCOCC2)ccc1F`, the inhibition is -45.2% (inactive).

As for `Cc1cccc(OCc2nnc(SCc3nc4cc(C(F)(F)F)ccc4c(=O)[nH]3)o2)c1`, the inhibition is 114% (active).

Turning to `FC(F)(F)c1cc(C(F)(F)F)c2ccc(N3CCN(c4ccccc4)CC3)nc2n1`, the inhibition was 61.6% (inactive).

Take `COc1ccc(-n2c(SCC(=O)Nc3sc4c(c3C#N)CCCC4)nnc2-c2ccc(O)cc2)cc1`: the inhibition was 37.1% (inactive).

Consider `N#CC(C(=O)c1ccc(S(=O)(=O)N2CCCCCC2)cc1)c1nc2ccccc2[nH]1` (stereo not drawn), for which the inhibition was -6.4% (inactive).

For `CC(C)=CCc1c(O)c(CC=C(C)C)c2occ(-c3ccc(O)cc3)c(=O)c2c1O`, the inhibition was 15.8% (inactive).

For `Cc1ccc(NC(=O)/C(=C/c2ccc([N+](=O)[O-])cc2)NC(=O)c2ccccc2)cc1`, the inhibition is -5.3% (inactive).

For the compound `CCCCSc1nc2c(c(=O)n1CC)SC(C)C2` (stereo not drawn), the inhibition is 58.6% (inactive).

As for `Fc1ccccc1/C=C1\CCCC2=C1Nc1ncnn1C2c1ccccc1F` (stereo not drawn), the inhibition was 6.7% (inactive).

On to `Oc1ccc(/C=N/N(Cc2ccccc2)c2ccccc2)cc1`, for which the inhibition is 30.1% (inactive).

Consider `CCOC(=O)c1cc2cc(-c3c(C(=O)OCC)oc4cc(O)cc(O)c4c3=O)ccc2o1`, for which the inhibition is 46.1% (inactive).

Turning to `CSc1nc2sc3c(c2c(=O)[nH]1)CCc1ccccc1-3`, the inhibition was 12.2% (inactive).

Take `Cc1nc(SCC(=O)Nc2cc(C)on2)c2c3c(sc2n1)CCCC3`: the inhibition is 80.7% (active).

With `Cc1cc(C(=O)CCl)c(C)n1CC1COc2ccccc2O1` (stereo not drawn), the inhibition was -124% (inactive).

Take `OC(CNCC1CCCO1)Cn1c2ccc(Br)cc2c2cc(Br)ccc21` (stereo not drawn): the inhibition is 81.5% (active).

In the case of `COc1cccc(-c2nnc(NC(=O)c3ccc(S(=O)(=O)N(CC(C)C)CC(C)C)cc3)o2)c1`, the inhibition was 110% (active).

In the case of `COc1ccc(COC(=O)c2n[nH]c3ccccc23)cc1F`, the inhibition is 15.5% (inactive).

For the compound `Cc1c(-c2ccccc2)n[nH]c1C(=O)N=Nc1c(O)[nH]c2ccccc12`, the inhibition is -12.3% (inactive).

As for `Cc1cccc(NC(=O)Nc2cccc(Oc3c(F)c(F)c(F)c(F)c3F)c2)c1`, the inhibition is 69.3% (inactive).

Regarding `COc1cc(/C=N/O)cc(Br)c1OCc1cccc(Cl)c1`, the inhibition is 138% (active).

For `CCOC(=O)C1=C(c2ccc(OC)cc2)C(=O)c2ccccc2C1=O`, the inhibition is 110% (active).

As to `COc1cc(/C=N/NC(=O)Nc2ccccc2)ccc1OCCOc1ccccc1C`, the inhibition was 86.2% (active).

As for `CC1=C/C(=N\OS(=O)(=O)c2ccccc2)C=CC1=O`, the inhibition was 141% (active).

Consider `Cc1ccc(-c2csc(-c3c[nH]c4ccccc34)n2)cc1`, for which the inhibition is 53.5% (inactive).

For the compound `CSc1nc(-c2ccccc2)nc(C(Cl)Cl)n1`, the inhibition is 96.2% (active).

For the compound `Cc1ccc(NC(=S)NC(NC(=O)Cc2cccc3ccccc23)C(Cl)(Cl)Cl)cc1` (stereo not drawn), the inhibition was 72.1% (active).

With `O=[N+]([O-])c1c(NCCO)cc(Sc2nc3ccccc3s2)c2nonc12`, the inhibition was -6.6% (inactive).

On to `O=C(Nc1nnc(COc2ccccc2)s1)Nc1ccccc1F`, for which the inhibition was 1% (inactive).

For `CCCOc1ccc(Cc2c(Cl)nc(SC)nc2NC)cc1`, the inhibition was 104% (active).

Take `NC(=O)CC(NC(=O)Cc1cccc2ccccc12)c1ccc(NCc2cc(F)ccc2F)c([N+](=O)[O-])c1` (stereo not drawn): the inhibition was 87.6% (active).

As to `FC(F)(F)c1cc(-c2ccco2)nc(N2CCOCC2)n1`, the inhibition was 49.6% (inactive).

For `Cc1cc(-c2n[nH]c(=S)n2/N=C/C(Br)=C/c2ccccc2)n[nH]1`, the inhibition is 106% (active).

Consider `C=C(C)C(=O)O[C@H]1C/C(C)=C\C(=O)/C=C(\C)[C@H](O)[C@@H]2OC(=O)C(=C)[C@@H]21`, for which the inhibition is 43.7% (inactive).

Consider `CCCc1nc2ccccc2c(C(=O)OCC(=O)c2ccc3c(c2)NC(=O)CO3)c1CC`, for which the inhibition was -11.4% (inactive).

Take `O=[N+]([O-])c1cccc(-c2nnc3c4ccccc4c4ccccc4n23)c1`: the inhibition was 23.3% (inactive).

`O=C(NNc1ccccc1Cl)C(O)(c1cccc(C(F)(F)F)c1)c1cccc(C(F)(F)F)c1`: the inhibition is 54.8% (inactive).

For the compound `Clc1cccc(CN2COc3c(cc(Cl)c4cccnc34)C2)c1`, the inhibition is -62% (inactive).

For the compound `OCCCNc1nccc(-c2cc(Nc3cccc(Cl)c3)ncn2)n1`, the inhibition was 121% (active).

With `COC(=O)/C=C\C(=O)Nc1cccc([N+](=O)[O-])c1`, the inhibition is 101% (active).

On to `C=CCn1c(C)cc(C2=NNC(=NCC)SC2)c1C`, for which the inhibition was 136% (active).

For the compound `CCN(CC)S(=O)(=O)c1ccc2nc(COC(=O)c3n[nH]c4ccccc34)[nH]c2c1`, the inhibition was 66% (inactive).

On to `C=C(C)COc1ccc(-c2n[nH]c(C)c2-c2ccccc2OC)c(O)c1`, for which the inhibition was 112% (active).

On to `O=C(CCl)Nc1ccc(Sc2ccc(NC(=O)CCl)cc2)cc1`, for which the inhibition was 113% (active).

As for `Cc1ccc(-n2ncc3c2ncn2nc(-c4ccco4)nc32)c(C)c1`, the inhibition is -1.3% (inactive).

In the case of `CC(C)(C)c1ccc(Oc2ccc(N)cc2)cc1`, the inhibition is 117% (active).

For `NC(=O)COc1ccc(C23CC4CC(CC(C4)C2)C3)cc1`, the inhibition is 7.3% (inactive).

With `CCOC(=O)C(C)Sc1nc2ccccc2c(=O)n1CC1CCCCC1` (stereo not drawn), the inhibition is 61.7% (inactive).

Turning to `Fc1ccccc1C(c1nnnn1Cc1ccc2c(c1)OCO2)N1CCN(Cc2ccccc2)CC1` (stereo not drawn), the inhibition was 22.4% (inactive).

Regarding `O=C(Cn1cc(C(F)(F)F)ccc1=O)N/N=C/c1ccc(Cl)cc1Cl`, the inhibition is 27.2% (inactive).

In the case of `CN1C(=O)/C(=C/c2ccc(C(=O)NC3CCCC3)cc2)Oc2ccccc21`, the inhibition was -73.2% (inactive).

Consider `Cc1nnc(SCC(=O)N/N=C/c2cn(-c3ccccc3)nc2-c2ccc(F)cc2)n1-c1ccccc1`, for which the inhibition was -50.1% (inactive).

Consider `O=C(/C=C/c1ccc(F)cc1)Nc1cccc(S(=O)(=O)Nc2cccc(C(F)(F)F)c2)c1`, for which the inhibition is 7.6% (inactive).

Take `COc1ccc(/C=C/C(=O)Nc2c(C)nn(C)c2C)cc1COc1ccc(Br)cc1`: the inhibition is 20.4% (inactive).

As for `Cc1ccc(-n2nc(C)c(/C=N/NC(=O)c3cccs3)c2Cl)cc1`, the inhibition was -50.9% (inactive).

Regarding `CS(=O)(=O)N(CC(=O)Nc1ccc(Cl)c(Cl)c1)C1CCCCC1`, the inhibition is 33.2% (inactive).

`O=C(CC(NC(=O)c1ccccc1)c1ccccc1)Nc1ccc(F)c(F)c1` (stereo not drawn): the inhibition is 67.4% (inactive).

Take `CC(C)(C)C1C/C(=C/c2ccco2)C(=O)/C(=C/c2ccco2)C1` (stereo not drawn): the inhibition is 85.1% (active).

`CCOC(=O)c1c(C)[nH]c2c1-c1ccccc1C(=O)C2=O`: the inhibition is 122% (active).

For the compound `O=C(Nc1ccccc1Cl)/C(Cl)=C(\Cl)S(=O)c1ccccc1` (stereo not drawn), the inhibition was 122% (active).

For the compound `Oc1cccc(C2c3[nH]c4ccccc4c3CCN2Cc2cnn(-c3ccccc3)c2)c1` (stereo not drawn), the inhibition is -4.4% (inactive).

For the compound `CCCCc1nc(NCCN)c(C#N)c2c1CSC(C)(C)C2`, the inhibition was 82.5% (active).

Consider `CCOc1ccc2nc(Nc3nc4ccc(NC(C)=O)cc4s3)sc2c1`, for which the inhibition is 56.5% (inactive).

As for `O=C1C=C(c2ccc(Cl)cc2)C(=O)N1Nc1ccccc1`, the inhibition was -116% (inactive).

Turning to `O=C(Nc1ccccc1C(F)(F)F)c1cc(-c2ccc(O)cc2)on1`, the inhibition is 77.8% (active).

With `Cc1c(C(=O)Nc2cccc(Cl)c2)cn2c(nc3ccccc32)c1C#N`, the inhibition was 33.5% (inactive).

For `O=C(/C=C/Sc1ncn[nH]1)c1ccc(Cl)cc1`, the inhibition was 98% (active).

As for `CC(C)Cc1cc(C(=O)Nc2cc(Br)ccc2O)no1`, the inhibition is 22.3% (inactive).

Turning to `NC(N)=N/N=C/c1ccc(OCc2ccc(Cl)cc2Cl)cc1`, the inhibition is -25.2% (inactive).

In the case of `CCCCCCn1c(CN2CCCC(C)C2)nc2c1c(=O)n(C)c(=O)n2C` (stereo not drawn), the inhibition is 97.6% (active).
